According to PubChem BioAssay (NCI):
The panel holds about 79,000 compounds, 15% with a hit somewhere; the sample as a whole holds those more often. Unmarked numbers belong to inactive results. Active and inactive are the calls of the source. Cut-off read from the data, not from the text of the source: active = growth inhibition above about 70%; inactive = the rest.

How the values were obtained:
[1] = NCI Yeast Anticancer Drug Screen. Data for the rad50 strain (AID 155);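 note: 0% = growth of vehicle-only cultures of the same strain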; conditions: S. cerevisiae rad50 strain growth inhibition; at 50.0 µM; stronger effect = higher value
Procedure, shortened: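 Compounds were tested on a yeast strain with an engineered DNA damage repair alteration; the reported value is growth inhibition normalised to vehicle treatment.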

[2] = NCI Yeast Anticancer Drug Screen. Data for the mec2-1 strain (AID 157); conditions: S. cerevisiae mec2-1 strain, at 50.0 µM, stronger effect = higher value
Procedure, shortened: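 mec2-1 yeast strain, carrying an alteration in DNA damage repair or cell cycle control, was exposed to compounds; growth inhibition was measured relative to vehicle-treated controls.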

[3] = NCI Yeast Anticancer Drug Screen. Data for the sgs1 mgt1 strain (AID 161);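 note: 0% = growth of cultures given vehicle only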; conditions: S. cerevisiae sgs1 mgt1 strain, at 50.0 µM, stronger effect = higher value
Procedure, shortened: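 Yeast cells carrying a defined DNA-repair defect were exposed to test compounds. Growth inhibition was measured relative to vehicle-treated controls.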

[4] = NCI Yeast Anticancer Drug Screen. Data for the cln2 rad14 strain (AID 165);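 note: 0% = growth equal to vehicle treated cultures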; conditions: S. cerevisiae cln2 rad14 strain, at 50.0 µM, stronger effect = higher value
Procedure, shortened: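 Yeast carrying cln2 and rad14 alterations (cell cycle control and DNA damage repair) were exposed to compounds. Growth inhibition was measured against vehicle-treated controls.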

[5] = NCI Yeast Anticancer Drug Screen. Data for the bub3 strain (AID 167); conditions: S. cerevisiae bub3 mutant strain, at 50.0 µM, stronger effect = higher value
Procedure, shortened: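 Growth of a checkpoint-deficient yeast mutant is measured after compound exposure. Values represent inhibition relative to vehicle.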

[6] = NCI Yeast Anticancer Drug Screen. Data for the mlh1 rad18 strain (AID 175); conditions: S. cerevisiae mlh1 rad18 strain growth inhibition; at 50.0 µM; stronger effect = higher value
Procedure, shortened: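 Growth inhibition of the yeast strain was measured after compound exposure and expressed relative to vehicle-treated controls. The strain carries defined defects in DNA damage repair.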

Row | Compound | growth inhibition [1] | growth inhibition [2] | growth inhibition [3] | growth inhibition [4] | growth inhibition [5] | growth inhibition [6]
1 | O=S(=O)(Nc1cccc(C2=NCCN2)c1)c1cccc2c(S(=O)(=O)Nc3cccc(C4=NCCN4)c3)cccc12 | -9.6% | -25.9% | -30.1% | -19% | -12.2% | -22.1%
2 | Cc1c(N=Nc2cccc(F)c2)c(-c2ccccc2)nn1C(=S)S | 20.2% | 5.25% | 11.7% | 15.9% | 26.8% | 16.7%
3 | CC(c1ccccc1)c1ccc2ccccc2c1C(=O)O (stereo unspecified) | 39.8% | 43.2% | 42.6% | 82% (active) | 29.6% | 64.8%
4 | S=C(NCCCN1Cc2ccccc2C1)Nc1ccccc1 | 15.4% | -4.1% | 3.15% | -16.1% | 4.85% | -10.6%
5 | COc1ccc(/C=C/C2=CC(=O)CC(/C=C/c3ccc(OC)c(OC)c3)C2)cc1OC (stereo unspecified) | 45% | 46.5% | 28.9% | 49.6% | 58.6% | 43.9%
6 | N#CCCCCN1CCOCC1 | 10.3% | -7.5% | -21.7% | 22.1% | -8.9% | 20.7%
7 | O=C1OC(Oc2ccccc2OC2OC(=O)c3ccccc32)c2ccccc21 (stereo unspecified) | -6.9% | 3.7% | 0.4% | 5.95% | -5.05% | 9.85%
8 | COCCOCCOCCC(=O)NC1CC2CCC1(C)C2(C)C (stereo unspecified) | -10.5% | -1.85% | 8.2% | -16.7% | 23.7% | 15.4%
9 | C(=N/Nc1ccccc1)/c1ccco1 | 31.6% | -1% | -2.05% | 13.7% | 12.5% | 54.9%
10 | COc1cc(C2C3=C(CCC3=O)Oc3cc4c(cc32)OCO4)cc(OC)c1OC (stereo unspecified) | 2.55% | 17.1% | -12.2% | 2.05% | -4.55% | 1.8%
11 | CCCc1cc(=O)oc2c3c(c4c(c12)OC(C)(C)C=C4)OC(C)[C@H](C)[C@@H]3O (stereo partly specified) | 14.4% | 11.4% | 32% | 8.85% | 19.8% | 26.1%
12 | S=c1sc2cscc2s1 | -6.7% | 18.6% | -8.5% | 28.6% | -3% | -1.8%
13 | COc1ccc2nc(-c3ccccc3)c(=O)[nH]c2c1 | 4.1% | 13.8% | 24.7% | 12.6% | 25.1% | 10.5%
14 | O=C(O)c1ccccc1P(=O)(O)c1ccccc1 | -13% | -10.3% | -6.7% | 5.35% | -6.85% | -31.2%
15 | COC(=O)c1c(C)cc(OC)c(C/C=C(\C)CCCc2coc(C=C(C)C)c2)c1OC | 21% | 6.55% | 19% | 11.9% | 12.4% | 25%
16 | CCN(CC)CCCNc1ncc(C)c2[nH]c3ccncc3c12 | 2.9% | 22.6% | 0.4% | -9.1% | -0.25% | 12.1%
17 | Fc1ccc(C2=NOC3COC4C=CC=CC4OCC23)cc1 (stereo unspecified) | -29.2% | -34.9% | -22.9% | -9.15% | -45.1% | -42.2%
18 | CCc1c(CO)cnc(C)c1OP(=O)(O)O | -33.5% | -39.5% | -18.1% | 3.65% | -39.6% | -22.6%
19 | CC(C)C(=O)OCC1OC(n2cnc3c(=S)nc[nH]c32)C(OC(=O)C(C)C)C1OC(=O)C(C)C (stereo unspecified) | -6.8% | 2.2% | 2.4% | -13.4% | -9.55% | 2.1%
20 | COc1ccc(C2(c3ccc(OC)cc3)c3ccccc3Cc3c(OC)cccc32)cc1 | -1.55% | 16.7% | -5.65% | 2.8% | -11.2% | 6.4%
21 | Nc1ccc(S(=O)(=O)Nc2nc(CN3CCCCC3)cs2)cc1 | 7.25% | -2.5% | 3.3% | -38.5% | -1.4% | -7.85%

Row | Compound | growth inhibition [1] | growth inhibition [2] | growth inhibition [3] | growth inhibition [4] | growth inhibition [5] | growth inhibition [6]
22 | FC(F)(F)c1nc(Cl)c2cn[nH]c2n1 | -8.7% | 39.6% | -1.15% | -16.9% | 25.9% | -24.4%
23 | COC(=O)c1c(C)ccc(C)c1C(=O)c1c(C)cc(C)cc1C | -14.6% | 11.5% | 5% | -28.1% | 24.3% | 4.1%
24 | O=C(O)C1CCC2CCCC21 (stereo unspecified) | -25.2% | -7.3% | 8.95% | -10.9% | -18% | 15.5%
25 | C/C(=N/NC(N)=O)C1=CCCC1 | 2.9% | -2.05% | -6.6% | 11% | 7.55% | -9.1%
26 | COc1ccc2c3c([nH]c2c1)C1CC2C(CC(O)C(OC)C2C(=O)O)CN1CC3 (stereo unspecified) | -6.35% | -23.7% | -1.75% | 15.2% | 0.15% | -4.9%
27 | CCOC(=O)C(NC(=O)c1ccccc1)C1NC(C(=O)O)C(C)(C)S1 (stereo unspecified) | -23.1% | 5.6% | -5.1% | -21.8% | 0.8% | 3.55%
28 | c1ccc(-c2cc3ccccc3c(-c3ccccc3)c2-c2ccccc2)cc1 | -18.6% | -1.75% | -4.8% | -1.85% | -2.65% | -15.9%
29 | O=C(O)c1cc(Cl)c(Cl)s1 | 13.2% | -20.1% | 16.7% | -68.9% | -18.3% | -1.9%
30 | CCOC(OCC)C(=O)NNC(C)C | 15.4% | -7.85% | -2.15% | -39.9% | 10% | -13.9%
31 | Cc1ccc(N2C(=O)/C(=C/c3ccc(N(CCC#N)CCC#N)cc3)N=C2COc2ccc(Cl)cc2Cl)cc1 | -0.2% | -26.9% | -7.25% | -17.8% | -36.1% | -25.9%
32 | CCOC(=O)C(=N\Nc1ccccc1)/C(C)=N\NC(N)=S | 13.2% | -7.45% | -11.7% | 8.95% | 4.5% | 1.9%
33 | OCCOCCNc1ncnc2cc(Cl)ccc12 | -12.4% | -14.7% | 5.25% | -14.2% | 7.2% | 4.2%
34 | CCCc1cc(=O)oc2c3c(c4c(c12)OC(C)(C)CC4)O[C@H](C)C(C)C3=O (stereo partly specified) | -26.9% | -30% | -28.8% | 0.4% | 6.85% | -45%
35 | CCSC(SCC)C(SCC)C(OC(=O)c1ccccc1)C(OC(=O)c1ccccc1)C(COC(=O)c1ccccc1)OC(=O)c1ccccc1 (stereo unspecified) | 9.3% | -2.35% | -14.4% | -5.3% | 4.25% | 33.3%
36 | NNC(=O)c1ccco1 | 27.2% | -3.85% | -14.3% | 20.8% | -2.1% | 15.8%
37 | N#CCCN(c1ccc(C=Nc2ccccc2Cl)cc1)S(=O)(=O)c1ccccc1 | -18.1% | -9.8% | -13.7% | 4.25% | -6.5% | 16.2%
38 | Cn1cnc([N+](=O)[O-])c1Sc1ccccc1N | -7.3% | -4.15% | 0.45% | 18.6% | -15.7% | -2.5%
39 | Nc1cccc(CC(NC(=O)c2ccccc2)C(=O)O)c1 (stereo unspecified) | -16.4% | 2.1% | 12.1% | -4.3% | 28.6% | -22.7%
40 | C/C(=N\N(c1ccccc1)c1ccccc1)c1c(O)cc(C)oc1=O | -25.8% | 8.2% | 12.9% | -27.4% | 3.05% | 14.8%
41 | CCC(CCC(=O)O)C1CCCCC1 (stereo unspecified) | 29.1% | 20.9% | 31.1% | 45.9% | 46.1% | 13.2%
